# Laboratory results from PubChem BioAssay (NCATS).
# Unmarked numbers belong to inactive results. Inconclusive results are not listed. Entries that show only a call come without a potency. The source made the active and inactive calls. Unless noted, calls come from the whole dose curve; as a rule, active = well fitted curve in the direction sought with a large enough effect; inconclusive = small, poorly fitted or top-dose-only effect, or another doubt; inactive = no such curve, though single readings can be large; an effect the other way counts as inactive or inconclusive.
# Experiments:
# [1] = qHTS Assay for Identification of Small Molecule Agonists for Thrombopoietin (TPO) Signaling Pathway (AID 917)
# Outline: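 First, Ba/F3 cells with human TPO receptor were held overnight without IL-3. Next, compounds and TPO (26 pM final) were added. After 24 hrs at 37 C, luciferase detection reagent was added and luminescence measured following 10 min at room temperature.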
# [2] = target: Pyruvate kinase (Leishmania mexicana) (UniProt Q27686); experiment: qHTS Validation Assay for Inhibitors of Leishmania Mexicana Pyruvate Kinase (AID 945)
# Outline: (§1)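 Pyruvate kinase activity of E451W LmPYK (0.2 nM) was followed as ATP output after 1 h at room temperature with 0.5 mM PEP and 0.1 mM ADP, detected by PKLight luminescence.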
# [3] = target: Pyruvate kinase PKM (Homo sapiens) (UniProt P14618); experiment: qHTS Assay for Activators of Human Muscle Pyruvate Kinase (AID 954; active = well fitted curve in the direction sought with a large enough effect, not every such curve was filed as active)
# Outline: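 PKM2, human, >95% pure, 0.1 nM; PEP 0.5 mM (Km), ADP 0.1 mM; 50 mM imidazole pH 7.2, 50 mM KCl, 0.01% Tween 20, 0.05% BSA; 1 h RT; luciferase luminescence readout.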
# [4] = Cell Viability - LYMP2-001 (AID 921); note: nearly all actives have a fitted effect of over 70% in size; note: potency is the fitted concentration of half-maximal effect
# Outline: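 Human lymphoblastoid cells (Coriell), 2500 per well, were preincubated 5 hr at 37 C, then exposed to compounds in complete medium for 24 hr at 37 C. Cellular ATP was read by CellTiter-Glo luminescence; AC50 from Hill fits of concentration-response data.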
# [5] = Confirmation and Secondary Assay for Modulators of Hemoglobin Beta Chain Splicing at IVS2 705 locus (AID 930);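 note: HeLa cells stably expressing the EGFP-705 splicing reporter; GFP fluorescence per well restored by corrected splicing of the IVS2-705 intron in EGFP; series mostly up to about 46 µM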
# Outline: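 Assay measures total GFP intensity per well in HeLa EGFP-705 cells after 2 days with compound; mis-splicing normally truncates EGFP, so fluorescence indicates corrected splicing.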
# [6] = MultiTox-Fluor Cytotoxicity Assay - LYMP1-001 - Dead Cells (AID 946); note: potency is the fitted concentration of half-maximal effect
# Outline: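 Seed 2500 LYMP1-001 cells/well, incubate 5 hr at 37 C; add compound, 16 hr at 37 C; add MultiTox-Fluor reagent, 60 min RT; read dead-cell fluorescence Ex/Em=485/520. Normalize to DMSO and 15 uM tetraoctylammonium bromide.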
# [7] = Cell Viability - LYMP1-002 - Assay at 16 hr (AID 948); note: potency is the fitted concentration of half-maximal effect
# Outline: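 Human lymphoblastoid cells (LYMP1-002), 2500/well, were preincubated 5 hr at 37 C, then exposed to compounds for 16 hr at 37 C in complete medium. Cellular ATP was read by CellTiter-Glo luminescence after 30 min at room temperature; AC50 from Hill fits.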
# [8] = MultiTox-Fluor Cytotoxicity Assay - LYMP1-002 - Live Cells (AID 955); note: potency is the fitted concentration of half-maximal effect
# Outline: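 LYMP1-002 lymphoblastoid cells; 2500 cells/well; 16 hr compound exposure, 37 C; MultiTox-Fluor reagent 60 min RT; live-cell fluorescence Ex/Em=405/510; qHTS concentration-response, Hill-equation AC50; tetraoctylammonium bromide positive control.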
# [9] = MultiTox-Fluor Cytotoxicity Assay - LYMP1-002 - Dead Cells (AID 960); note: nearly all actives have a fitted effect of over 60% in size; note: potency is the fitted concentration of half-maximal effect
# Outline: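 Readout: fluorescence at 485/520 from cell-impermeant bis-AAF-R110 cleaved by proteases leaking from damaged cells. LYMP1-002 lymphoblastoid line, 16 hr compound treatment at 37 C, concentration-response in qHTS format; Hill-equation AC50 values.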
# [10] = MultiTox-Fluor Cytotoxicity Assay - LYMP1-003 - Dead Cells (AID 961); note: nearly all actives have a fitted effect of over 70% in size; note: potency is the fitted concentration of half-maximal effect
# Outline: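 LYMP1-003 lymphoblastoid, 2500 cells/well, 5 hr settle then 16 hr cpd at 37 C; MultiTox-Fluor reagent 60 min RT; Ex/Em 485/520 dead-cell signal; norm. DMSO = 0%, 15 uM tetraoctylammonium bromide = 100%; Hill AC50.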
# [11] = MultiTox-Fluor Cytotoxicity Assay - LYMP1-003 - Live Cells (AID 962); note: potency is the fitted concentration of half-maximal effect
# Outline: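 Readout: live-cell fluorescence (Ex/Em=405/510) from GF-AFC cleavage after 60 min MultiTox-Fluor reagent at room temperature. Lymphoblastoid LYMP1-003 cells, 16 hr compound treatment, 37 C. Concentration-response fitted to standard Hill equation for AC50.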
# [12] = Cell Viability - LYMP2-003 (AID 965);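 note: cells exposed to compounds for 24 h before reading; nearly all actives have a fitted effect of over 50% in size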; note: potency is the fitted concentration of half-maximal effect
# Outline: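 Human lymphoblastoid cells (2500/well) were pre-incubated 5 hr at 37 C, then exposed to compounds over a concentration range for 24 hr at 37 C. Intracellular ATP was read by CellTiter-Glo luminescence; AC50 came from Hill-equation fits.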
# [13] = Cell Viability - LYMP2-004 (AID 966); note: nearly all actives have a fitted effect of over 65% in size
# Outline: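 Luminescent ATP read-out (CellTiter-Glo, 30 min RT) after 24 hr compound exposure at 37 C; 2500 lymphoblastoid cells/well, complete medium. Decrease in ATP = cytotoxicity; AC50 from standard Hill model.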
# [14] = Cell Viability - LYMP2-005 (AID 967); note: series mostly up to about 92 µM
# Outline: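 CellTiter-Glo luminescence (cellular ATP) read-out; LYMP2-005 lymphoblastoid cells, 2500/well, 5 h pre-incubation, then 24 h compound exposure at 37 C in complete medium. Tetraoctylammonium bromide positive control; AC50 by standard Hill fit.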
# [15] = target: Muscarinic acetylcholine receptor M1 (Rattus norvegicus) (UniProt P08482); experiment: qHTS Assay for Antagonists of Acetylcholine Muscarinic M1 Receptor: Kinetic Measurement of Intracellular Calcium Response (AID 943);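 note: Fluo-4 calcium signal as peak divided by basal fluorescence over 4 min; series mostly up to about 35 µM; nearly all actives have a fitted effect of over 75% in size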
# Outline: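 Read-out: peak over basal Fluo-4 fluorescence, kinetic at 1 Hz for 4 min after EC80 carbachol (100 nM final). Rat M1-CHO cells, dye loaded 1 h at 37C, compound added 10 min before agonist.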
# [16] = target: Muscarinic acetylcholine receptor M1 (Rattus norvegicus) (UniProt P08482); experiment: qHTS Assay for Antagonists of Acetylcholine Muscarinic M1 Receptor: Measurement of IP-One Response (AID 944); note: nearly all actives have a fitted effect of over 75% in size
# Outline: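 Read-out: HTRF competition between d2-IP1 and Eu-cryptate anti-IP1 antibody, emission 620 and 665 nm. Stimulus was carbachol, EC80 (200 nM), for 30 min in M1-CHO cells (rat receptor), after 10 min compound pre-treatment.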
# [17] = qHTS Assay for Identification of Small Molecule Agonists for Hypoxia Response Element Signaling Pathway (AID 914; active = well fitted activation curve with a large enough effect in the signal ratio, with a control signal flat, not every such curve was filed as active; the % refers to the signal ratio); settings: ME-180 (cervical carcinoma) HRE-bla reporter, beta-lactamase ratio, CoCl2, 17 h; active compounds read high
# Outline: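 Compounds in a titration series were added to ME-180 reporter cells alongside an EC50 level of CoCl2. After 17 hours, beta-lactamase activity was read as the 460nm/530nm emission ratio of CCF4, giving AC50 values.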
# [18] = MultiTox-Fluor Cytotoxicity Assay - LYMP1-001 - Live Cells (AID 947); note: potency is the fitted concentration of half-maximal effect
# [19] = target: Pyruvate kinase (Leishmania mexicana) (UniProt Q27686); experiment: qHTS Validation Assay for Activators of Leishmania Mexicana Pyruvate Kinase (AID 959)
# Outline: as §1
# Chain of Pyruvate kinase PKM (Homo sapiens) (P14618 whole entry, looked up): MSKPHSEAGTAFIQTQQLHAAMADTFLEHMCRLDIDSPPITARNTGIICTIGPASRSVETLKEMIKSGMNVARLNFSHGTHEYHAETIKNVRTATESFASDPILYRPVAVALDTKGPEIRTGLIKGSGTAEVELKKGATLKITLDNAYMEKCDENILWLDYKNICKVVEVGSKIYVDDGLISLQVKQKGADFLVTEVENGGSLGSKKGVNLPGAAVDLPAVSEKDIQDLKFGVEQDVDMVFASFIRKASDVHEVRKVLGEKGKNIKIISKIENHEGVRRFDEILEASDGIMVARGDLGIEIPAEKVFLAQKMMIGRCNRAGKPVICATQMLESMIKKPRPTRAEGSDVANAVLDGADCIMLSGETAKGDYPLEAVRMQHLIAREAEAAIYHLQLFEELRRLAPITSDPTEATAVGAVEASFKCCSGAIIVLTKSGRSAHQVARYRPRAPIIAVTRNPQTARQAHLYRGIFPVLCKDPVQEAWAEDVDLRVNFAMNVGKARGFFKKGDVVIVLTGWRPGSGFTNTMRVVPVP
# Chain of Muscarinic acetylcholine receptor M1 (Rattus norvegicus) (P08482 whole entry, looked up): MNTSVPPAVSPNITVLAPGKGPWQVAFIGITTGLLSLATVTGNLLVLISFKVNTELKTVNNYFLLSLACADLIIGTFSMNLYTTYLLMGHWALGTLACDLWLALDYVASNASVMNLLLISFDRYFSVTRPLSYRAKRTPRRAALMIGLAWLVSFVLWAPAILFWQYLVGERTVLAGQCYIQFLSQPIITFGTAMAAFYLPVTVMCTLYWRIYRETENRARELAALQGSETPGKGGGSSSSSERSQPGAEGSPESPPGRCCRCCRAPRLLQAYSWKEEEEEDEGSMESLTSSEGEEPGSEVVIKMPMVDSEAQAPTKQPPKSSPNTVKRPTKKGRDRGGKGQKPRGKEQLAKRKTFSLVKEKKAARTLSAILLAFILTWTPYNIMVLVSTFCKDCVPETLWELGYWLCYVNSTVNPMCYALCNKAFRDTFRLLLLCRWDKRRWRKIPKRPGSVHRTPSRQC
structure (smiles),measurement,setting,value
CCCn1c(=O)[nH]c(=O)c2[nH]cnc21,outcome,[1],inactive
same,outcome,[2],inactive
same,outcome,[3],inactive
Nc1ccc(C(=O)O)cc1,Potency,[4],inactive
same,outcome,[5],inactive
same,Potency,[6],inactive
same,Potency,[7],inactive
same,Potency,[8],inactive
same,Potency,[9],inactive
same,Potency,[10],inactive
same,Potency,[11],inactive
same,Potency,[12],inactive
same,Potency,[13],inactive
same,Potency,[14],inactive
C1CCc2nnnn2CC1,outcome,[1],inactive
same,outcome,[5],inactive
same,outcome,[15],inactive
same,Potency,[16],inactive
same,outcome,[2],inactive
same,outcome,[3],inactive
CC(C)(C(=O)c1cccnc1)c1cccnc1,activation,[17],-12.9%
CC(C)NC[C@@H](O)COc1cccc2ccccc12,outcome,[1],inactive
same,outcome,[5],inactive
same,Potency,[16],inactive
same,outcome,[3],inactive
O=c1ccc2ccccc2o1,Potency,[4],inactive
same,outcome,[5],inactive
same,Potency,[6],inactive
same,Potency,[18],inactive
same,Potency,[7],inactive
same,Potency,[8],inactive
same,Potency,[9],inactive
same,Potency,[10],inactive
same,Potency,[11],inactive
same,Potency,[12],inactive
same,Potency,[13],inactive
same,Potency,[14],inactive
N[C@@H](Cc1cnc[nH]1)C(=O)O,outcome,[1],inactive
same,outcome,[15],inactive
same,Potency,[16],inactive
same,outcome,[2],inactive
same,outcome,[3],inactive
C[N+]1(CCCCC[N+]2(C)CCCC2)CCCC1,outcome,[1],inactive
same,outcome,[5],inactive
same,outcome,[15],inactive
same,Potency,[16],inactive
same,outcome,[2],inactive
same,outcome,[3],inactive
NC(=NCCCCCCN=C(N)/N=C(\N)Nc1ccc(Cl)cc1)/N=C(\N)Nc1ccc(Cl)cc1,Potency,[4],39.8 µM (active)
same,outcome,[5],inactive
same,Potency,[6],50.1 µM (active)
same,Potency,[18],39.8 µM (active)
same,Potency,[7],50.1 µM (active)
same,Potency,[8],15.8 µM (active)
same,Potency,[10],31.6 µM (active)
same,Potency,[11],50.1 µM (active)
O=C(O)c1cc2cc(Cc3cccnc3)ccc2o1,outcome,[1],inactive
same,outcome,[5],inactive
same,Potency,[16],inactive
same,outcome,[3],inactive
same,outcome,[19],inactive
O=C1CCC(c2ccc(-n3ccnc3)cc2)=NN1,outcome,[1],inactive
same,outcome,[15],inactive
same,Potency,[16],inactive
same,outcome,[2],inactive
same,outcome,[3],inactive
COc1cc(-c2ccc(=O)[nH]n2)ccc1OC(F)F,outcome,[1],inactive
same,outcome,[15],inactive
same,outcome,[2],inactive
Oc1c(Cl)cc(Cl)cc1Sc1cc(Cl)cc(Cl)c1O,Potency,[4],39.8 µM (active)
same,outcome,[5],inactive
same,Potency,[6],inactive
same,Potency,[18],inactive
same,Potency,[7],inactive
same,Potency,[8],inactive
same,Potency,[9],inactive
same,Potency,[10],inactive
same,Potency,[11],inactive
same,Potency,[14],inactive
CC(=O)Oc1ccc(C(c2ccc(OC(C)=O)cc2)c2ccccn2)cc1,Potency,[4],inactive
same,outcome,[5],inactive
same,Potency,[6],inactive
same,Potency,[18],inactive
same,Potency,[7],inactive
same,Potency,[8],inactive
same,Potency,[9],inactive
same,Potency,[10],inactive
same,Potency,[11],inactive
same,Potency,[12],inactive
same,Potency,[13],inactive
same,Potency,[14],inactive
C[C@]12CC[C@@H]3c4ccc(O)cc4CC[C@H]3[C@@H]1CC[C@@H]2O,outcome,[1],inactive
same,outcome,[2],inactive
same,Potency,[6],inactive
same,Potency,[18],inactive
same,Potency,[7],inactive
same,outcome,[3],inactive
same,Potency,[8],inactive
same,Potency,[10],inactive
same,Potency,[11],inactive
same,Potency,[12],inactive
same,Potency,[13],inactive
same,Potency,[14],inactive
CN(C)/N=N/c1nc[nH]c1C(N)=O,Potency,[4],inactive
same,outcome,[5],inactive
same,Potency,[6],inactive
same,Potency,[18],inactive
same,Potency,[7],inactive
same,Potency,[8],inactive
same,Potency,[9],inactive
same,Potency,[10],inactive
same,Potency,[11],inactive
same,Potency,[12],inactive
same,Potency,[13],inactive
same,Potency,[14],inactive
CCCCCCc1ccc(O)cc1O,Potency,[4],inactive
same,outcome,[5],inactive
same,Potency,[6],inactive
same,Potency,[18],inactive
same,Potency,[7],inactive
same,Potency,[8],inactive
same,Potency,[10],inactive
same,Potency,[11],inactive
same,Potency,[12],inactive
same,Potency,[14],inactive
Cc1c(N(C)CS(=O)(=O)O)c(=O)n(-c2ccccc2)n1C,activation,[17],-4.84%
same,outcome,[5],inactive
COC1=CC(=O)C[C@@H](C)[C@]12Oc1c(Cl)c(OC)cc(OC)c1C2=O,Potency,[4],inactive
same,outcome,[5],inactive
same,Potency,[6],inactive
same,Potency,[18],inactive
same,Potency,[7],inactive
same,Potency,[8],inactive
same,Potency,[10],inactive
same,Potency,[11],inactive
same,Potency,[12],inactive
same,Potency,[13],inactive
same,Potency,[14],inactive
Oc1cc(O)c2c(c1)O[C@H](c1ccc(O)c(O)c1)[C@H](O)C2,outcome,[1],inactive
same,outcome,[15],inactive
same,Potency,[16],inactive
same,outcome,[2],inactive
same,outcome,[3],inactive
O=C1OC(c2ccc(O)cc2)(c2ccc(O)cc2)c2ccccc21,Potency,[4],inactive
same,outcome,[5],inactive
same,Potency,[6],inactive
same,Potency,[7],inactive
same,Potency,[8],inactive
same,Potency,[9],15.8 µM (active)
same,Potency,[10],inactive
same,Potency,[11],inactive
same,Potency,[12],inactive
same,Potency,[13],inactive
same,Potency,[14],inactive
CC/C(=C(/CC)c1ccc(O)cc1)c1ccc(O)cc1,Potency,[4],inactive
same,outcome,[5],inactive
same,Potency,[18],inactive
same,Potency,[7],inactive
same,Potency,[8],inactive
same,Potency,[10],inactive
same,Potency,[11],inactive
same,Potency,[12],inactive
same,Potency,[13],inactive
same,Potency,[14],inactive
CN1CCC[C@@H]1c1cccnc1,outcome,[1],inactive
same,outcome,[2],inactive
same,outcome,[3],inactive
C[C@@H]1C(=O)NC2=Nc3cccc(Cl)c3CN21,outcome,[1],inactive
same,outcome,[15],inactive
same,Potency,[16],inactive
same,outcome,[2],inactive
same,outcome,[3],inactive
C=C(CC)C(=O)c1ccc(OCC(=O)O)c(Cl)c1Cl,Potency,[4],50.1 µM (active)
same,outcome,[5],inactive
same,Potency,[18],inactive
same,Potency,[8],inactive
same,Potency,[9],31.6 µM (active)
same,Potency,[10],50.1 µM (active)
same,Potency,[11],inactive
same,Potency,[12],50.1 µM (active)
C=CCc1ccc(O)c(OC)c1,Potency,[4],inactive
same,outcome,[5],inactive
same,Potency,[6],inactive
same,Potency,[18],inactive
same,Potency,[7],inactive
same,Potency,[8],inactive
same,Potency,[9],inactive
same,Potency,[10],inactive
same,Potency,[11],inactive
same,Potency,[12],inactive
same,Potency,[13],inactive
same,Potency,[14],inactive
